Source: ChEMBL document CHEMBL3988442, “University of Dundee, Small-Polar-MMV Screening Library” (2021)

The compounds below were run against AMP-activated protein kinase, AMPK (Homo sapiens) (UniProt P54646+O43741+P54619+Q9UGJ0+Q9Y478+Q13131+Q9UGI9) (assay: AMP-dependent Kinase enzyme assay. An in vitro enzyme assay that detects ADP turnover that is directly proportional to AMPK activity. This uses naive AMPK that is activated during the assay with MK-8722). Details: 30 µM.
Assay type: functional
Design: scale not given: direction of the effect not stated beside the values

Row | SMILES | Percent Effect
1 | CC(C)(C)CC(NC(=O)N1CCS(=O)(=O)CC1)C(F)(F)F (stereo unspecified) | -0.804%
2 | Cn1nccc1CN1CCOC(c2ccc(-c3cncnc3)cn2)C1 (stereo unspecified) | 9.64%
3 | COc1cc(NCCCSc2nnc(C)s2)ncn1 | 13.7%
4 | O=S(=O)(NCC1(c2cccs2)CCCC1)c1cccnc1 | -4.96%
5 | CCc1nnc(CN2CCc3ccc(S(N)(=O)=O)cc32)o1 | 5.08%
6 | O=C(COc1cc(Cl)cc(Cl)c1)NCc1nncn1C1CC1 | -6.22%
7 | Cc1cc(NC(=O)N2CCC[C@@H]2CO)nn1-c1ccccc1Cl | 3.2%
8 | O=C(O)C1(O)CCN(c2ccc3cccc(Cl)c3n2)CC1 | 13.6%
9 | Cc1cc(CC(C)NC(=O)c2n[nH]c3c2CCC3)n[nH]1 (stereo unspecified) | 3.64%
10 | O=S(=O)(c1ccccc1N1CC(n2cccn2)C1)C(F)(F)F | 16%
11 | O=C(Cc1c[nH]c(=O)[nH]c1=O)N1CCCCC1CCc1ccccc1 (stereo unspecified) | -1.5%
12 | Cc1nnc(CN(C)CC(=O)NCCc2ccc(F)cc2)n1C | 5.73%
13 | CCc1nc(CN(C)C(=O)CSC)no1 | 1.82%
14 | CN(CCOc1ccccc1)C(=O)Nc1cccn(C)c1=O | -59.2%
15 | CSc1ccc(OCCN2CCNC(=O)C2C)cc1 (stereo unspecified) | 6.4%
16 | CC(CC(=O)c1ccco1)NC(=O)c1ccon1 (stereo unspecified) | 9.56%
17 | CN(C)Cc1cnn(-c2ccccc2C(=O)NCCC2CCCN2C)c1 (stereo unspecified) | 5.44%
18 | Cc1ccc(C(CNC(=O)c2cc(=O)c3ccccc3[nH]2)N(C)C)cc1 (stereo unspecified) | 6.26%
19 | CN(CCOc1ccccc1F)C1CCOC1=O (stereo unspecified) | -5.42%
20 | COC(=O)C1CCN(C(=O)Cn2ccc(-c3ccccc3)n2)CC1 | -5.77%
21 | Cc1cc(N2CCC(n3cc(CCCO)nn3)CC2)ccn1 | 2.02%
